Results published in PubChem BioAssay (NCATS).
Results filed as inconclusive are left out. Some compounds were tested as several samples or in several runs, with calls that do not always agree. Activity calls are given as the source filed them. Unless noted, the call rests on the fitted dose curve; in most records, active means well fitted curve in the direction sought with a large enough effect; inconclusive means small, poorly fitted or top-dose-only effect, or another doubt; inactive means no such curve, though single readings can be large; an effect the other way counts as inactive or inconclusive.

Assays:
[1] = target: Flap endonuclease 1 (Homo sapiens) (UniProt P39748); test: qHTS Validation Assay for the Inhibitors of Human Flap endonuclease 1 (FEN1) (AID 488816); further: on the % scale 0 is the no-effect control and ±100 the full control effect
Outline: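 FEN1, dispensed as a 10 nM reagent, was preincubated with pin-transferred compounds for 15 min at room temperature before substrate was added (50 nM final). Plates were read at 0 and 15 min, and a four-parameter Hill equation was fitted to the concentration-response data.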

[2] = target: Chromobox protein homolog 1 (Homo sapiens) (UniProt P83916); test: qHTS Validation Assay for Inhibitors of HP1-beta Chromodomain Interactions with Methylated Histone Tails (AID 488953);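 further: loss of AlphaScreen luminescence from HP1-beta binding biotinylated H3K9me3 peptide; series mostly up to about 110 µM; on the % scale 0 is the no-effect control and ±100 the full control effect; nearly all actives have a fitted effect of over 50% in size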
Outline: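 HP1-beta (50 nM) preformed 30 min with biotinylated H3(1-18)K9me3 peptide (50 nM) in PBS pH 7.4, 0.01% Tween-20. Compounds added for 30 min at room temperature. Complex disruption read by AlphaScreen with streptavidin donor/nickel chelate acceptor beads (10 ug/mL each).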

[3] = target: Methanococcus maripaludis chaperonin (MmCpn) (UniProt Q6LX38); test: High-Throughput Screening for Modulators of Cytosolic Chaperonin Activity: MmCpn Primary Screen (AID 488978);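 further: 50 nM MmCpn enzyme hydrolysing 30 µM ATP at 37 °C; 0% is about no effect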
Outline: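 Steps: chaperonin 50 nM final; add compound, 5 min RT; start with ATP, 30 uM final; hold 10 min at 37C; add ADP Transcreener HTRF reagent, 5 min; read ex 320, em 590 and 665 nm.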

[4] = target: Transient receptor potential cation channel subfamily V member 1 (Homo sapiens) (UniProt Q8NER1); test: HTS Assay for Compounds that Act as Enhancers of the Vanilloid Receptor 1 (AID 488979); further: 0% is about no effect
Outline: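 TRPV1-expressing cells loaded with Fluo-8 calcium dye; compounds added and calcium influx read kinetically for 3 min (agonist phase), then capsaicin at EC20 added and read 2 min more for enhancement. Fluorescence ex 480/em 520 nm.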

[5] = target: Thyrotropin receptor (Homo sapiens) (UniProt P16473); test: qHTS Assay for Antagonists of the Thyroid Stimulating Hormone Receptor (AID 488980); further: series mostly up to about 58 µM; 0% is about no effect
Outline: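 Readout is cAMP by HTRF competition between cellular cAMP and cAMP-d2 for a cryptate-labelled antibody. Antagonism was assessed in TSHR-transfected HEK293 cells stimulated with 4 nM TSH (EC80, final) in the presence of RO 20-1724.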

[6] = target: D(1A) dopamine receptor (Homo sapiens) (UniProt P21728); test: HTS Assay for Allosteric Agonists of the Human D1 Dopamine Receptor: Primary Screen for Agonists (AID 488981); further: 0% is about no effect
Outline: (§1)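 Tetracycline-induced HEK293 T-REx cells force-coupled to calcium signalling were incubated overnight at 30 C and dye-loaded at room temperature. Calcium flux over 180 s after compound addition flagged agonists; a further 180 s read after EC20 dopamine flagged potentiators.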

[7] = target: D(1A) dopamine receptor (Homo sapiens) (UniProt P21728); test: HTS Assay for Allosteric Agonists of the Human D1 Dopamine Receptor: Primary Screen for Antagonists (AID 488983);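 further: calcium flux response to an EC80 dopamine challenge measured with no-wash dye; on the % scale 0 is the no-effect control and ±100 the full control effect; nearly all actives have a fitted effect of over 65% in size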
Outline: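 Tetracycline-induced HEK293 T-REx D1 line, force-coupled to calcium flux, read with no-wash calcium dye. Compound added after 10 s baseline, read 180 s for agonism, then EC80 dopamine added and read a further 180 s.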

[8] = target: ATP-dependent 6-phosphofructokinase (Trypanosoma brucei brucei) (UniProt O15648); test: qHTS Assay to Find Inhibitors of T. brucei phosphofructokinase: hit validation (AID 492961);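 further: luminescence reports ADP formed as PFK phosphorylates fructose-6-phosphate with ATP; series mostly up to about 51 µM; on the % scale 0 is the no-effect control and ±100 the full control effect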
Outline: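 Reaction: 0.1 M triethanolamine pH 8.0, 5 mM MgCl2, F6P 0.5 mM, ATP 0.1 mM, PFK 1.25 nM, 45 min RT. Read-out: ADP-Glo luminescence. Analysis: concentration-response fits, classed by r2 and efficacy.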

[9] = Validation screen for small molecules that induce genotoxicity in human embryonic kidney (HEK293T) cells expressing luciferase-tagged ELG1 (AID 493106); further: 0% is about no effect
Outline: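 HEK293T cells expressing luciferase-tagged ELG1, 2,000 cells/well, exposed to compound 16 hr at 37 °C, 5% CO2. Luciferase read after ONE-Glo, 30 min at room temperature; increased signal indicates genetic stress.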

[10] = target: ATPase family AAA domain-containing protein 5 (Homo sapiens) (UniProt Q96QE3); test: Validation screen for small molecules that inhibit ELG1-dependent DNA repair in human embryonic kidney (HEK293T) cells expressing luciferase-tagged ELG1 (AID 493107); further: nearly all actives have a fitted effect of over 70% in size; further: potency means the concentration at half of the fitted maximal effect
Outline: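 HEK293T cells expressing luciferase-tagged ELG1, 2,000 per well, treated with 5-fluorouridine plus compound for 16 h at 37 C. ONE-Glo luminescence after 30 min at room temperature reports ELG1 reporter level.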

[11] = target: Thyrotropin-releasing hormone receptor (Homo sapiens) (UniProt P34981); test: qHTS for Small Molecule Agonists and Allosteric Enhancers of Human TRH Receptor: Validation Screen for Agonists (AID 493127;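 active means calcium activation more than 3 SD above the typical response in the agonist read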; further: 0% is about no effect); details: TRH receptor agonist cell assay; at 2 µM; stronger effect = higher value
Outline: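 TRHR cells loaded with fluo-8 calcium dye; FDSS kinetic fluorescence (Ex 480/Em 530) read at 1 s/cycle after 23 nL compound addition. Agonist-mode calcium response recorded before the 10 nM TRH (EC20) addition.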

[12] = Nrf2 qHTS screen for inhibitors: Validation (AID 493153; active means well fitted inhibition curve with a large enough effect in the main read-out, with a control signal flat, not every such curve was filed as active); details: Potency: luciferase luminescence; viability change: measured here: cytotoxicity max response
Outline: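 A549 cells carrying ARE-firefly luciferase reporter, 5000 cells/well in 5% FBS OPTI-MEM, treated with compound over a concentration series for 18-24 h at 37 C. Luciferase luminescence gave Nrf2 activity; CellTiter-Fluor fluorescence gave viability.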

[13] = qHTS for Inhibitors of Cell Surface uPA Generation: Validation Assay (AID 493164); further: 0% is about no effect
Outline: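 RAW 264.7 cells (4000/well) were plated overnight, then exposed for 18 h at 37 C, 5% CO2 to compounds in a 7-point 1:5 titration (2.45 nM–38.3 uM final). Intracellular ATP was read by ATP-Lite luminescence.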

[14] = target: Galactokinase (Homo sapiens) (UniProt P51570); test: qHTS Validation Assay for Inhibitors of Human Galactokinase (GALK) (AID 493189); further: 0% is about no effect
Outline: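 5 nM GALK / 100 uM galactose / 35 uM ATP, 20 mM HEPES pH8.0, 5 mM MgCl2, 60 mM NaCl, 1 mM DTT, 0.01% BSA (final). RT 1 h; Kinase-Glo Plus luminescence.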

[15] = Validation screen for small molecules that induce DNA re-replication in SW480 colon adenocarcinoma cells (AID 504364); further: 0% is about no effect
Outline: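 SW480 cells (250/well) exposed 48 h at 37 C, 5% CO2, then Hoechst-stained 40 min. Nuclear DNA content imaged by fluorescence scanning (405 nm excitation, 500-530 nm emission); re-replication scored as increased nuclei with elevated intensity.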

[16] = target: M-phase phosphoprotein 8 (Homo sapiens) (UniProt Q99549); test: qHTS Validation Assay for Inhibitors for MPP8 Chromodomain Interactions with Methylated Histone Tails (AID 488949); further: nearly all actives have a fitted effect of over 55% in size; further: potency means the concentration at half of the fitted maximal effect
Outline: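 50 nM MPP8 + 50 nM b-H3K9me3 peptide, PBS pH 7.4/0.01% Tween-20, 30 min RT; + cpd 30 min RT; + AlphaScreen donor/Ni-chelate acceptor beads 10 ug/mL final, 30 min dark; luminescence read.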

[17] = target: D(1A) dopamine receptor (Homo sapiens) (UniProt P21728); test: HTS Assay for Allosteric Agonists of the Human D1 Dopamine Receptor: Primary Screen for Potentiators (AID 488982); further: 0% is about no effect
Outline: as §1

[18] = target: Thioredoxin reductase 1, cytoplasmic (Rattus norvegicus) (UniProt O89049); test: qHTS Assay for Inhibitors of Mammalian Selenoprotein Thioredoxin Reductase 1 (TrxR1) (AID 488773); details: Potency: inhibition;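 further: drop in NADPH fluorescence over an 8 min run after selenite addition; series mostly up to about 57 µM; on the % scale 0 is the no-effect control and ±100 the full control effect; nearly all actives have a fitted effect of over 40% in size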
Outline: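 Steps: enzyme (90 nM) plus NADPH (400 uM final), 5 min at ~22 deg C; compound added, 15 min; selenite (400 uM final) added; fluorescence followed for 8 min. Concentration-response curves derived from the normalized delta values.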

Chain of M-phase phosphoprotein 8 (Homo sapiens) (Q99549 whole entry, looked up): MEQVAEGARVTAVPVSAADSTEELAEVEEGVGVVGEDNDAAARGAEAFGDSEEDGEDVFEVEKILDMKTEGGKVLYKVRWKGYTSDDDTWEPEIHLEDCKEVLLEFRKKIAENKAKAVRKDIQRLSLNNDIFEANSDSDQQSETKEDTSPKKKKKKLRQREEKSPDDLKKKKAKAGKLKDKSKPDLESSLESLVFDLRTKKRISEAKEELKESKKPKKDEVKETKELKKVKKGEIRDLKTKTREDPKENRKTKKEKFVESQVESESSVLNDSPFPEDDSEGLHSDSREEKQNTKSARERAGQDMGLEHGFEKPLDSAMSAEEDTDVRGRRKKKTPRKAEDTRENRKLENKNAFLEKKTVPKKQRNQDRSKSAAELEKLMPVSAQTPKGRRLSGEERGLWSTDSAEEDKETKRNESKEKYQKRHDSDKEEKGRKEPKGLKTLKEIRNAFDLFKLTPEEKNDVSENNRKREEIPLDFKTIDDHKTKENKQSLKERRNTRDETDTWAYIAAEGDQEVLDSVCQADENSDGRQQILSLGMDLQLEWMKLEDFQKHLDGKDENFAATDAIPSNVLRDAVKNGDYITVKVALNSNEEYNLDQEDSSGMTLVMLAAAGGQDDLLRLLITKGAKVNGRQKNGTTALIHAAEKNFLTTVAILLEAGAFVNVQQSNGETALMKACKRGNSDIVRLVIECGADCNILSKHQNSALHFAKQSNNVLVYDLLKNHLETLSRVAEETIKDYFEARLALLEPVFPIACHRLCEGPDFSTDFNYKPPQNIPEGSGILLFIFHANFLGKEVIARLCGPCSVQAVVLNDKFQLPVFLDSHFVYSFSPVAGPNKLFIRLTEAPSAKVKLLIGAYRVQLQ
Chain of ATP-dependent 6-phosphofructokinase (Trypanosoma brucei brucei) (O15648 whole entry, looked up): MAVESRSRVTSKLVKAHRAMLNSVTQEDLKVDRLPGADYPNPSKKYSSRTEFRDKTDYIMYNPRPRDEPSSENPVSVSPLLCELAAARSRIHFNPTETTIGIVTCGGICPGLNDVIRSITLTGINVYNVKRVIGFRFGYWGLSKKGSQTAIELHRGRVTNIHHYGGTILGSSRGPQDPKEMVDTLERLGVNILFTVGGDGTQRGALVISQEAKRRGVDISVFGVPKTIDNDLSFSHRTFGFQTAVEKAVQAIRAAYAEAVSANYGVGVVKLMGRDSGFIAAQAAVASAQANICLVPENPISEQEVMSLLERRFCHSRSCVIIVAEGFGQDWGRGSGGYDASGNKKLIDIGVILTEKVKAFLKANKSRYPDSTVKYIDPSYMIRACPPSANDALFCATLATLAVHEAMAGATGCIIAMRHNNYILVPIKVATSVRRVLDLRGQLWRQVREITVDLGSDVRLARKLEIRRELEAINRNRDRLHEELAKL
Chain of ATPase family AAA domain-containing protein 5 (Homo sapiens) (Q96QE3 whole entry, looked up, the tested form may be a part): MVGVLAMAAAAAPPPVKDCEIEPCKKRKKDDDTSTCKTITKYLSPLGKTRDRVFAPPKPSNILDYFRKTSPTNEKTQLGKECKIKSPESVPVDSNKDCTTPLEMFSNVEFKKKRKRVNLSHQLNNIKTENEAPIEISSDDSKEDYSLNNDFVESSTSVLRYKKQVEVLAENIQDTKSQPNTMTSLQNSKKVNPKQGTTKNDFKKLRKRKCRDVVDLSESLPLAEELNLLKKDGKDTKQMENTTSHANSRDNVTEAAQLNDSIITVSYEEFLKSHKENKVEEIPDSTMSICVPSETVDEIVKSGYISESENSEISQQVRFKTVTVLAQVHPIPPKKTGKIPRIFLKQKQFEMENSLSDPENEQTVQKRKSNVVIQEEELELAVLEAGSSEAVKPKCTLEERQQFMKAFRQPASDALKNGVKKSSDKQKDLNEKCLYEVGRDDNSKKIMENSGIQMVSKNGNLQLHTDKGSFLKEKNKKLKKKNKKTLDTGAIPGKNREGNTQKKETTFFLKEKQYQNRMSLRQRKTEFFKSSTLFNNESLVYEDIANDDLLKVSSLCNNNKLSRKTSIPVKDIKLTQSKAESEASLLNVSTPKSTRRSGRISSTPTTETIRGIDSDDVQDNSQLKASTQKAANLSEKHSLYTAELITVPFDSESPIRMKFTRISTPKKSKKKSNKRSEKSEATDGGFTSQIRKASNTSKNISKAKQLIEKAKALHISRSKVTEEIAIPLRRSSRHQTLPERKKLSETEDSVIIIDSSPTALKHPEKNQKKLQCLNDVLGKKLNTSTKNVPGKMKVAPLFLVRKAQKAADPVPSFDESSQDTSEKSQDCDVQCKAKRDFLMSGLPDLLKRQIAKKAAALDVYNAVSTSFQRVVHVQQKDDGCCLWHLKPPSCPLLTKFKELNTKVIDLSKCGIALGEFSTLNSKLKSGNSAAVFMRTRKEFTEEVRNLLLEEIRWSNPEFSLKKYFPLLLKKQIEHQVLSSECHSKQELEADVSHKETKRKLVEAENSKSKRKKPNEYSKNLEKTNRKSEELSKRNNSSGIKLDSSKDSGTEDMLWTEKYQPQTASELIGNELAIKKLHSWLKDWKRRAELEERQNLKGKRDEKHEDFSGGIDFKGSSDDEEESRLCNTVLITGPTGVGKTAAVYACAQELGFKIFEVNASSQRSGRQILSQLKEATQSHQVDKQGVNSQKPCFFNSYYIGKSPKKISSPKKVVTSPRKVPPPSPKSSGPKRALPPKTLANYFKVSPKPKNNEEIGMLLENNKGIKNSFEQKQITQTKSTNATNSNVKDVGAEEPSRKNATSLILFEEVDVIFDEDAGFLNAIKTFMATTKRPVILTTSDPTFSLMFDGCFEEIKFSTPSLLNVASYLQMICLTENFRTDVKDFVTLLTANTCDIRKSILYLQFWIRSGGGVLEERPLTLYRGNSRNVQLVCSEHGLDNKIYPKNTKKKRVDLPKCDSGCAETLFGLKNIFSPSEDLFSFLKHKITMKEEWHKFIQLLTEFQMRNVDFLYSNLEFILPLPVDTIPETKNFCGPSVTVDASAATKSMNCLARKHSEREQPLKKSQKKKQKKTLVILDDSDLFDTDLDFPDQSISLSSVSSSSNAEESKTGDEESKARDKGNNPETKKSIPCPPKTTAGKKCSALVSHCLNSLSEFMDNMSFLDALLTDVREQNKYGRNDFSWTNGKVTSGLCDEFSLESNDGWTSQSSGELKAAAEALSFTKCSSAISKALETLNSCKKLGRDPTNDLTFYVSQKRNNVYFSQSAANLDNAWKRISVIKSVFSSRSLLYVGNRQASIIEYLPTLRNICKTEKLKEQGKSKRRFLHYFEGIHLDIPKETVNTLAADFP
Chain of Galactokinase (Homo sapiens) (P51570 whole entry, looked up): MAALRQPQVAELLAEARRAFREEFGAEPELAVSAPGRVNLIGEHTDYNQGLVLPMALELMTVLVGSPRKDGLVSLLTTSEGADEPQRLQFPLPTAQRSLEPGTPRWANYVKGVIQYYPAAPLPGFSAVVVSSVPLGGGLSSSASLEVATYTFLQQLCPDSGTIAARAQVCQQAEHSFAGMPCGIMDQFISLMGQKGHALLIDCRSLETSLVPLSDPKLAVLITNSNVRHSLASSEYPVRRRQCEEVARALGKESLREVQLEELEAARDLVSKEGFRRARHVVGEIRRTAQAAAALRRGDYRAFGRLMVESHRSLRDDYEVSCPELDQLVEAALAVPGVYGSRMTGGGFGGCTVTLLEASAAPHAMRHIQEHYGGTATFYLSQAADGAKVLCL
Chain of Transient receptor potential cation channel subfamily V member 1 (Homo sapiens) (Q8NER1 whole entry, looked up): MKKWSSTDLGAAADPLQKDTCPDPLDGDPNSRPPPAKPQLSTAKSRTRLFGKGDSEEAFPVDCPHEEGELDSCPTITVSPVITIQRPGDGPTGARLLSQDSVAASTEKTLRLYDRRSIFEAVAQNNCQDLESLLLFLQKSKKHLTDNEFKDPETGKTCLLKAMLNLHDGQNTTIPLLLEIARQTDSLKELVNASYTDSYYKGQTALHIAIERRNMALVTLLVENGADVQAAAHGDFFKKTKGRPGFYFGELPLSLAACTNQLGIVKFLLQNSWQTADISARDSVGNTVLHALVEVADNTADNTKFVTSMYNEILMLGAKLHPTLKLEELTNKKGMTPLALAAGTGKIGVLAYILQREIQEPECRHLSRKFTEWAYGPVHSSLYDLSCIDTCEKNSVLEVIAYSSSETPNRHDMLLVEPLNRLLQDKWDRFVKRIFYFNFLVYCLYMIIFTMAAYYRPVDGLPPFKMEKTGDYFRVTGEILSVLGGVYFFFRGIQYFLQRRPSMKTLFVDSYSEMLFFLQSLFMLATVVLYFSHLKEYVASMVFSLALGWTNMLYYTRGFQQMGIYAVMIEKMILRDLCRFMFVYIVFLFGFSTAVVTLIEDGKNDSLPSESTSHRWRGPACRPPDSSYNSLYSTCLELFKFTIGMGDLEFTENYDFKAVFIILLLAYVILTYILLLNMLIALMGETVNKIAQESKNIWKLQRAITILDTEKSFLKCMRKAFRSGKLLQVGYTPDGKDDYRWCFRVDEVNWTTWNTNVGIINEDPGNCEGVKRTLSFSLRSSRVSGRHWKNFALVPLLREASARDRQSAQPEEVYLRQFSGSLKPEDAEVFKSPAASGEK
Chain of Methanococcus maripaludis chaperonin (MmCpn) (Q6LX38 1-543): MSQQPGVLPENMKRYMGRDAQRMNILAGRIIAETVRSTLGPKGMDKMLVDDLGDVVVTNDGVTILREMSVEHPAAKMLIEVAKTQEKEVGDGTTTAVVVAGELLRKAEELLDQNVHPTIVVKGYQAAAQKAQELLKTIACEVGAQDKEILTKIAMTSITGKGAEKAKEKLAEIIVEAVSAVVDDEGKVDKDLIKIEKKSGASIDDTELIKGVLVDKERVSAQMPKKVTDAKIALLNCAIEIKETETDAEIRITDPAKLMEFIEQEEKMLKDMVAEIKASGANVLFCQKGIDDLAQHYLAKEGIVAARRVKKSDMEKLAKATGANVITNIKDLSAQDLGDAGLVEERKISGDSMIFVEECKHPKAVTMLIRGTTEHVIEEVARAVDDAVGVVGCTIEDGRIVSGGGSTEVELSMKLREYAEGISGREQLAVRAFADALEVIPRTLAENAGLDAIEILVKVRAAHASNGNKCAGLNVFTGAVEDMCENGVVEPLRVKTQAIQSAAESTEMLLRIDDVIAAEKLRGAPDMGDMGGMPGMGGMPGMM

O=C(O)/C=C/C(O)c1ccc(Cl)cc1 (stereo unspecified)
inactive: Potency [1] | Potency [2] | outcome [3] | outcome [4] | outcome [5] | Potency [6] | Potency [7] | outcome [8] | Potency [9] | Potency [10] | activation [11] 0.125% | Potency [12] | outcome [13] | Potency [14] | Potency [15]
2.66%: viability change [12]

Cc1ccccc1CNc1ncnc2c1ncn2C1OC(CO)C(O)C1O (stereo unspecified)
inactive: Potency [1] | Potency [16] | Potency [2] | outcome [3] | outcome [4] | outcome [5] | Potency [6] | Potency [17] | Potency [7] | outcome [8] | activation [11] 1.31% | outcome [13] | Potency [14] | Potency [15]
active: Potency [10] 13 µM

N.N.N.N.N.N.N.N.N.N.N.N.N.N.O.O.[Ru+4].[Ru+5].[Ru+5]
inactive: Potency [6] | Potency [17] | Potency [7] | Potency [9] | outcome [13]
active: Potency [16] 8.44 µM

Cn1c(=O)c2[nH]c(-c3ccccc3)nc2n(C)c1=O
inactive: Potency [18] | Potency [16] | Potency [2] | outcome [3] | outcome [4] | outcome [5] | Potency [6] | Potency [17] | Potency [7] | Potency [9] | Potency [10] | activation [11] 0.875% | outcome [13] | Potency [14] | Potency [15]

CCCn1c(=O)c2[nH]c(-c3ccc(OCC(=O)NCCN)cc3)nc2n(CCC)c1=O
10.5%: viability change [12]
inactive: Potency [1] | Potency [16] | outcome [3] | outcome [4] | outcome [5] | Potency [6] | Potency [17] | Potency [7] | Potency [9] | activation [11] 0.688% | Potency [12] | outcome [13] | Potency [14] | Potency [15]

C[C@@H](NC(=O)/C(C#N)=C/c1ccc(O)c(O)c1)c1ccccc1
inactive: Potency [1] | outcome [4] | outcome [5] | Potency [6] | Potency [9] | Potency [10] | activation [11] 0.938% | outcome [13] | Potency [14] | Potency [15]

NC(N)=NC(=O)c1nc(Cl)c(N2CCCCCC2)nc1N
-0.682%: viability change [12]
inactive: Potency [1] | outcome [3] | outcome [5] | Potency [6] | Potency [17] | Potency [9] | Potency [10] | activation [11] 3.31% | Potency [12] | outcome [13] | Potency [14]
44.7 µM (active) and inactive: Potency [16]

O=c1[nH]c2ccccc2n1CCCN1CCN(C(c2ccccc2)c2ccccc2)CC1
inactive: outcome [4] | outcome [5] | outcome [8] | Potency [14] | Potency [15]

N.N.O=C(O)C1(C(=O)O)CCC1.[Pt]
active: Potency [16] 31.6 µM
inactive: outcome [4] | outcome [5] | activation [11] -0.5% | Potency [14] | Potency [15]
